# The OligoGym collection
# How the values were obtained:
# Test in all cases: pooled miR-30 sensor sort-seq; sequence = guide strand
# Conditions in all cases: shRNA
# ULK1 = biological target: ULK1
# UMOD = biological target: UMOD
# UNC5A = biological target: UNC5A
# UNC5D = biological target: UNC5D
# UBXN2A = biological target: UBXN2A
# UST = biological target: UST
# VAMP8 = biological target: VAMP8
# WFDC12 = biological target: WFDC12
# XAGE3 = biological target: XAGE3
# YARS = biological target: YARS
# YWHAG = biological target: YWHAG
# ZBTB8A = biological target: ZBTB8A
# ZDHHC6 = biological target: ZDHHC6
# ZMAT5 = biological target: ZMAT5
# ZNF146 = biological target: ZNF146
# ZNF160 = biological target: ZNF160
# ZNF135 = biological target: ZNF135
# ZNF169 = biological target: ZNF169
# Also: reference of the scale not given here.
sequence,measurement,setting,value
TTTTTGTCTGTTATGTGGCGTG,sensor-assay potency score (higher = more potent),ULK1,-0.361
ATCAGTGATGTTGAAGTCCTGT,sensor-assay potency score (higher = more potent),UMOD,0.164
TTGAACAAAGAACTGCCTCTGC,sensor-assay potency score (higher = more potent),ULK1,1.01
TTGCAAAGAAAAACACACGTGT,sensor-assay potency score (higher = more potent),ULK1,0.333
TTGCACTTGAAGAAGATCTGCG,sensor-assay potency score (higher = more potent),UNC5A,0.732
TAGATCTCATAGATCTTCCCTC,sensor-assay potency score (higher = more potent),UNC5A,-0.268
TAGACTAGGTCATAGTTTCCAG,sensor-assay potency score (higher = more potent),UMOD,-0.219
TTGAGGATCATGGCTGTGGGGC,sensor-assay potency score (higher = more potent),UNC5A,-1.23
TAAATTAACTTTATGATGCTAC,sensor-assay potency score (higher = more potent),UNC5D,-0.135
TTACTCTTCCACAGGGAGCTGG,sensor-assay potency score (higher = more potent),UNC5A,-0.541
TAGTTGAGTCTCTAGTGTGTGG,sensor-assay potency score (higher = more potent),UMOD,-0.521
TATACTGCACTCCTCACACGTC,sensor-assay potency score (higher = more potent),UMOD,-0.701
ATGTGTATGTACAAACACCAGG,sensor-assay potency score (higher = more potent),ULK1,-1.55
TTGTAGACGTAGTAGCCGCCGG,sensor-assay potency score (higher = more potent),UMOD,-1.04
TTGTTCTTCTCGTAGAACAGGC,sensor-assay potency score (higher = more potent),ULK1,-0.479
TCGATTTGCAGTCCTCGTCTAT,sensor-assay potency score (higher = more potent),UMOD,-0.657
TAACCAACCTCTAAGTAGCTGA,sensor-assay potency score (higher = more potent),UNC5D,0.224
TTGATGCTGAAGCTCTGCCCGT,sensor-assay potency score (higher = more potent),UNC5A,-1.2
TTCCTCGTCAACACTGTCCCAC,sensor-assay potency score (higher = more potent),UMOD,0.0538
TCTCATAGATCTTCCCTCGGGG,sensor-assay potency score (higher = more potent),UNC5A,-0.279
TTCTTCTTGTTAATGCACTTGA,sensor-assay potency score (higher = more potent),ULK1,0.0356
ATCAAGAGAACATTCAACCAGG,sensor-assay potency score (higher = more potent),ULK1,-0.0767
TTGAAGTTGATGCTGAAGCTCT,sensor-assay potency score (higher = more potent),UNC5A,-0.155
TTCAGGTACAGCACCAGCTGTT,sensor-assay potency score (higher = more potent),ULK1,-0.477
TTGGTGAGCTGGAACTTGGGGC,sensor-assay potency score (higher = more potent),UNC5A,-0.337
TAGACGATGACAGCAGCGGAGG,sensor-assay potency score (higher = more potent),UNC5A,-1.55
TTGCAGTCCTCGTCTATACTGC,sensor-assay potency score (higher = more potent),UMOD,-0.687
TTGAAGTCCTGTTTGCACTGGC,sensor-assay potency score (higher = more potent),UMOD,0.829
TTGCACTTTTCATTCATGGTGT,sensor-assay potency score (higher = more potent),UMOD,0.244
TTGCTCTGGAGGTACCGCGCGA,sensor-assay potency score (higher = more potent),ULK1,-0.555
TTGTACAGCTCATTCAGCCTGC,sensor-assay potency score (higher = more potent),ULK1,0.11
TACATCTACCTGTTTCTTCTGT,sensor-assay potency score (higher = more potent),UBXN2A,0.409
TTCTTCTCGTAGAACAGGCGCA,sensor-assay potency score (higher = more potent),ULK1,-0.466
TAGAGCACTGACCATTGGCTGT,sensor-assay potency score (higher = more potent),UMOD,-0.936
TTGCGGGAGAACTCGAACTTGC,sensor-assay potency score (higher = more potent),ULK1,-0.945
TAGGCCTTCTGACTCTTGGTGG,sensor-assay potency score (higher = more potent),UNC5A,-0.43
TTAAGGGACAGCTTCGGCCGGG,sensor-assay potency score (higher = more potent),UNC5A,-0.139
TTGAAGAAGATCTGCGTGGCGG,sensor-assay potency score (higher = more potent),UNC5A,-0.341
TTTCATTCCTCGTCAACACTGT,sensor-assay potency score (higher = more potent),UMOD,0.582
TTGTACTTATCTAAACATCTTC,sensor-assay potency score (higher = more potent),UBXN2A,-0.32
TAACAGCAGCACATCTTCCAAC,sensor-assay potency score (higher = more potent),UST,-0.452
TTGTTGTGAATGTCTGATGTGA,sensor-assay potency score (higher = more potent),UST,-0.387
TTTGCAGGTTCCGCACACGATC,sensor-assay potency score (higher = more potent),VAMP8,-1.07
TTTAACTCCTTCCACAGCCACC,sensor-assay potency score (higher = more potent),WFDC12,-1.29
TTTAAGTCAAATATCTTAGATA,sensor-assay potency score (higher = more potent),XAGE3,-0.923
TCTAGTGTGTACTCTTTGCTGA,sensor-assay potency score (higher = more potent),YARS,0.0358
TTCTTCACATCCTCCTTCCGAT,sensor-assay potency score (higher = more potent),YARS,-0.429
TTTAAGTTTTCTTTTCATCTGA,sensor-assay potency score (higher = more potent),YWHAG,0.297
TAAACCATAAGGATGAATGAGA,sensor-assay potency score (higher = more potent),YWHAG,-0.514
TCACAAAATACATCTTGCCTGC,sensor-assay potency score (higher = more potent),ZBTB8A,-0.43
TTTTCTAGGGAACCAACCCCTT,sensor-assay potency score (higher = more potent),ZDHHC6,-1.12
TTGGTAACCACAACAGTTGTTG,sensor-assay potency score (higher = more potent),ZDHHC6,-0.394
TACTGGAAGACAGTGGTTCTGA,sensor-assay potency score (higher = more potent),ZMAT5,0.107
TTACATTCGAAAAGCTTCTCGC,sensor-assay potency score (higher = more potent),ZNF146,-0.0579
TTAACCTCATTCGTGGTGCTTT,sensor-assay potency score (higher = more potent),ZNF146,-0.543
TAAACAACAGGTATTGCTCTTT,sensor-assay potency score (higher = more potent),ZNF160,0.3
TAGAACTGACAGTTTGACTTTG,sensor-assay potency score (higher = more potent),ZNF135,-0.0496
TAGCGCATATTGTCTGAGGAGC,sensor-assay potency score (higher = more potent),ZNF169,-1.15
TTTCTAATGAAAGCTTTCCCAC,sensor-assay potency score (higher = more potent),ZNF146,-1.05
TCTATGTCTCTTCTGTCGCGTT,sensor-assay potency score (higher = more potent),ZNF160,-0.213
TTCTATGTCTCTTCTGTCGCGT,sensor-assay potency score (higher = more potent),ZNF160,0.15
TTACCTATTACTCTCCTCCCAC,sensor-assay potency score (higher = more potent),ZNF160,-0.496
TTTTGAGTGAAGCTCTTGCCAC,sensor-assay potency score (higher = more potent),ZNF160,-0.929
TTTTATGAGGTACTTCTTCTGG,sensor-assay potency score (higher = more potent),ZNF146,-0.457
ATGAATATCAGAGTCAACCTGC,sensor-assay potency score (higher = more potent),ZNF135,0.469
TTTATCACCTGAATGAATCCTC,sensor-assay potency score (higher = more potent),ZNF146,0.519
TAGAGCATCTTGGAGCTTCTAG,sensor-assay potency score (higher = more potent),ZNF169,-0.619
TAGGCTTGAACGAACACTGAAG,sensor-assay potency score (higher = more potent),ZNF160,-0.806
TAAGGTGTGACTTCTGGCCAAG,sensor-assay potency score (higher = more potent),ZNF169,-0.969
TTAAAGTTAACCTCATTCGTGG,sensor-assay potency score (higher = more potent),ZNF146,0.427
TATGTTTACATGATGTCTCTTG,sensor-assay potency score (higher = more potent),ZNF160,0.273
TGTCTTTCCAACACCACTGTGT,sensor-assay potency score (higher = more potent),ZNF160,0.215
TTCAACATTGTGTCTGACCCCC,sensor-assay potency score (higher = more potent),ZNF169,0.288
TTGCTTTAGAACTGACAGTTTG,sensor-assay potency score (higher = more potent),ZNF135,-1.45
TTGGATTTGCCACTGAAGGTTT,sensor-assay potency score (higher = more potent),ZNF146,-0.469
TTTCTTAATGAGCTGTCGGGGC,sensor-assay potency score (higher = more potent),ZNF169,-0.62
TAACATAGCACTAATGGGCGTT,sensor-assay potency score (higher = more potent),ZNF135,0.0821
TGTTCGATAAGTGCTGAGCTGT,sensor-assay potency score (higher = more potent),ZNF135,-0.66
TTTCACTAGAGCATCTTGGAGC,sensor-assay potency score (higher = more potent),ZNF169,-0.176
TCCACAAACATTGCATTCGTAA,sensor-assay potency score (higher = more potent),ZNF146,-1.11
TTTCTTGCTATTTTCACACAGC,sensor-assay potency score (higher = more potent),ZNF160,-0.0844
TTGATAAGGTCTGATCTCTGGC,sensor-assay potency score (higher = more potent),ZNF169,0.151
TTCTGTACTGCTCTTCTCTTTT,sensor-assay potency score (higher = more potent),ZNF160,-0.536
TTTTTCACTAGAGCATCTTGGA,sensor-assay potency score (higher = more potent),ZNF169,0.14
